Results: PubChem BioAssay (Tox21)
Several values for one entry are separate records, joined by “and”; a condition that tells them apart may be missing. Equal entries are not always repeated. Inconclusive results are not listed. Where a call stands in place of a potency, no number is given. Activity calls are given as the source filed them. Unless noted, calls come from the whole dose curve; as a rule, active = well fitted curve in the direction sought with a large enough effect in the repeat runs; inconclusive = weak or mixed curves; inactive = no such curve, though single readings can be large; an effect the other way counts as inactive or inconclusive.

Columns and labels:
[1] = qHTS assay to identify small molecule antagonists of the androgen receptor (AR) signaling pathway using the MDA cell line in the presence of 0.5 nM R1881 - cell viability counter screen (AID 1259242); note: nearly all actives have a fitted effect of over 45% in size
How it was run: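 Human breast carcinoma MDA-kb2 cells, cultured without CO2, receive compounds alongside 0.5 nM (final) R1881 agonist. After 16 hr at 37C, viability is taken as live-cell protease signal.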

[2] = molecular target: Estrogen receptor (Homo sapiens) (UniProt P03372); test: qHTS assay to identify small molecule antagonists of the estrogen receptor alpha (ER-alpha) signaling pathway using the BG1 cell line in the presence of 0.1 nM 17-beta-estradiol (AID 1259244); note: nearly all actives have a fitted effect of over 50% in size
Sequence of Estrogen receptor (Homo sapiens) (P03372 whole entry, looked up): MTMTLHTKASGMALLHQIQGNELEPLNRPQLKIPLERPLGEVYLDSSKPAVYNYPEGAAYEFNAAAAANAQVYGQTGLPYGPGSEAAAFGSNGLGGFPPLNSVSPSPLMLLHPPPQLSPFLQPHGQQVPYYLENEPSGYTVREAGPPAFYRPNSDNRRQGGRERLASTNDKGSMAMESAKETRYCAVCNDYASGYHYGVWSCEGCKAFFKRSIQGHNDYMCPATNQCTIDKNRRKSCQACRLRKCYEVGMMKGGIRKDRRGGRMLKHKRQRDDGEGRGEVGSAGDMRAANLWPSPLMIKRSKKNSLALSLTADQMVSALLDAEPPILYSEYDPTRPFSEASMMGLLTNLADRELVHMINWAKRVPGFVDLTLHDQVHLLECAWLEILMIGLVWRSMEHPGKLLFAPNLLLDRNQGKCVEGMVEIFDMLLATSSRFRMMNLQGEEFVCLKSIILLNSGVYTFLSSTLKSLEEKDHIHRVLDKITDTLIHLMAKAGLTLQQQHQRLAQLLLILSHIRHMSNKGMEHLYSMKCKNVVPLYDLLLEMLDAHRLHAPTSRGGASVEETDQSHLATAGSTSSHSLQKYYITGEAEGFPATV
How it was run: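 Seeding of stripped-serum-adapted VM7Luc4E2 cells, 24 h attachment, compound transfer, then 0.1 nM final 17beta-estradiol; after 22 h incubation, ONE-Glo reagent and luminescence reading.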

[3] = qHTS assay to identify small molecule HDAC inhibitors (AID 1259364);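 note: wild-type HCT-116 cells with endogenous class I/II HDAC activity; top concentration of the series differs between compounds; nearly all actives have a fitted effect of over 45% in size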
How it was run: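 After a 2 hr compound incubation (37C, 5% CO2), HCT-116 cells seeded at 1,500/well the day before received HDAC-Glo reagent; signal read as luminescence after 30 min at room temperature.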

[4] = qHTS assay to identify small molecule HDAC inhibitors - cell viability counter screen (AID 1259365); note: series mostly up to about 92 µM; nearly all actives have a fitted effect of over 50% in size
How it was run: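 HCT-116 wild-type, overnight attachment; 2hr drug exposure, 37C; CellTiter-Glo luminescent ATP readout after 30min RT.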

[5] = qHTS assay to identify small molecule agonists of the sonic hedgehog signaling (Shh) pathway - cell viability counter screen (AID 1259366); note: nearly all actives have a fitted effect of over 50% in size
How it was run: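 Compounds in DMSO were pin-transferred onto 3T3 Gli1-Luc cells that had settled 4hr; plates then stood 24hr at 37C and 5% CO2. One hour before the end, CellTiter-Fluor was added and fluorescence recorded.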

[6] = qHTS assay to identify small molecule antagonists of the sonic hedgehog signaling (Shh) pathway - cell viability counter screen (AID 1259367); note: nearly all actives have a fitted effect of over 55% in size
How it was run: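 Conditioned medium drove Shh signaling in 3T3 Gli1-Luc cells exposed to compounds at 37C and 5% CO2. Viability was determined from CellTiter-Fluor fluorescence, with reagent incubated 1 hr after 23 hr of treatment.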

[7] = qHTS assay to identify small molecule agonists of the sonic hedgehog signaling (Shh) pathway (AID 1259368; calls by dose curve;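 note: NIH/3T3-derived 3T3Gli1-Luc cells carrying a stable Gli1-driven firefly luciferase reporter; series mostly up to about 92 µM; nearly all actives have a fitted effect of over 15% in size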)
How it was run: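 Stable NIH/3T3 Gli1-Luc reporter clone; 24 hr cpd exposure after a 4 hr settling period; luminescence endpoint.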

[8] = qHTS assay to identify small molecule antagonists of the sonic hedgehog signaling (Shh) pathway (AID 1259369; calls by dose curve; note: nearly all actives have a fitted effect of over 45% in size)
How it was run: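 Gli1 transcriptional reporter (firefly Luc) in NIH/3T3 background, conditioned-medium activated. 24hr exposure, luminescence endpoint.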

[9] = molecular target: Estrogen receptor beta (Homo sapiens) (UniProt Q92731); test: qHTS assay to identify small molecule agonists of the estrogen receptor beta (ER-beta) signaling pathway (AID 1259377; active = well fitted activation curve with a large enough effect in the signal ratio in the repeat runs, not every such curve was filed as active; the % refers to the signal ratio)
Sequence of Estrogen receptor beta (Homo sapiens) (Q92731 whole entry, looked up): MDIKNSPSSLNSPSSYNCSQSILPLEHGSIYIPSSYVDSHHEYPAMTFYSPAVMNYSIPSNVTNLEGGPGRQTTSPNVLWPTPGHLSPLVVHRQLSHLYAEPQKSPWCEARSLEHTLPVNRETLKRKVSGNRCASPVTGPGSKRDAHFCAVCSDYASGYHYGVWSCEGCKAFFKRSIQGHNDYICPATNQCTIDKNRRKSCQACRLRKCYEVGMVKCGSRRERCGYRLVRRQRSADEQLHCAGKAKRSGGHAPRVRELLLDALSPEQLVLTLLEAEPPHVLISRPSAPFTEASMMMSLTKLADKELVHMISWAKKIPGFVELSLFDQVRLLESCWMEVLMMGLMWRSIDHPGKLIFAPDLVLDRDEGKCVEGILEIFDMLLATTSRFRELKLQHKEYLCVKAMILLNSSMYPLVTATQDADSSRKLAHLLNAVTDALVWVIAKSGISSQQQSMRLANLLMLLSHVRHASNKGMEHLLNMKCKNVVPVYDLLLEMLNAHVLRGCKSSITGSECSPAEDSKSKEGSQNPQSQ
How it was run: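 qHTS in ER-beta-UAS-bla HEK293T cells: 6 hr settling, then 16 hr compound at 37C, then LiveBLAzer substrate 2 h at RT before fluorescence reading.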

[10] = molecular target: Estrogen receptor beta (Homo sapiens) (UniProt Q92731); test: qHTS assay to identify small molecule antagonists of the estrogen receptor beta (ER-beta) signaling pathway (AID 1259378; active = well fitted inhibition curve with a large enough effect in the signal ratio in the repeat runs, not every such curve was filed as active; the % refers to the signal ratio)
How it was run: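 ER-beta-UAS-bla HEK293T (GripTite) cells in 2% charcoal-stripped FBS medium were preincubated 6 hr at 37C, dosed with compound, then stimulated with 1 nM E2 (final) for 16 hr; beta-lactamase reporter read by B/G FRET fluorescence after 2 hr substrate loading.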

[11] = qHTS assay to identify small molecule agonists of the androgen receptor (AR) signaling pathway in the presence of an antagonist - cell viability counter screen (AID 1259379);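 note: MDA-kb2 human breast cancer cells carrying an MMTV luciferase reporter; series mostly up to about 92 µM; nearly all actives have a fitted effect of over 25% in size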
How it was run: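 Counter screen for cell viability run in parallel with the AR agonist-mode luciferase assay. MDA-kb2 cells were co-treated with nilutamide (3.0uM final) and compounds, then incubated 16 hr at 37C, and CellTiter-Fluor fluorescence was measured.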

[12] = qHTS assay to identify small molecule agonists of the estrogen receptor beta (ER-beta) signaling pathway - cell viability counter screen (AID 1259380); note: nearly all actives have a fitted effect of over 30% in size
How it was run: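 In this qHTS counter screen, HEK293T cells carrying an ER-beta/UAS beta-lactamase reporter, grown in 2% charcoal-stripped FBS, received compound for 16 hr; ATP-based CellTiter-Glo luminescence was then read after 30 min at room temperature.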

[13] = qHTS assay to identify small molecule antagonists of the estrogen receptor beta (ER-beta) signaling pathway - cell viability counter screen (AID 1259382); note: series mostly up to about 92 µM; nearly all actives have a fitted effect of over 55% in size
How it was run: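 HEK293T ER-beta-UAS-bla, 2% charcoal-stripped FBS; compounds + 1nM E2 16 hr 37C; CellTiter-Glo luminescence, 30 min RT.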

[14] = molecular target: Estrogen receptor (Homo sapiens) (UniProt P03372); test: qHTS assay to identify small molecule agonists of the estrogen receptor alpha (ER-alpha) signaling pathway in the presence of an antagonist (AID 1259383; calls by dose curve; note: top concentration of the series differs between compounds; nearly all actives have a fitted effect of over 15% in size)
How it was run: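 ER-alpha agonism measured under antagonist challenge: 10.0nM ICI-182,780 (final) plus compound, 15 concentrations, 22hr, VM7Luc4E2 ERE-luciferase cells. Read by luminescence.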

[15] = qHTS assay to identify small molecule agonists or antagonists of the thyroid stimulating hormone receptor (TSHR) signaling pathway - wild type cell line counter screen (AID 1259384; calls by dose curve)
How it was run: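 Wild-type HEK293 cells were plated 18 h at 37 C/5% CO2, pin-dosed with compound plus Ro20-1724 medium, held 30 min at room temperature, then given cAMP-d2 and anti-cAMP-cryptate; fluorescence was read after 1 h. Fifteen concentrations, triplicate.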

[16] = molecular target: Thyrotropin receptor (Homo sapiens) (UniProt P16473); test: qHTS assay to identify small molecule antagonists of the thyroid stimulating hormone receptor (TSHR) signaling pathway (AID 1259385; calls by dose curve; note: nearly all actives have a fitted effect of over 20% in size)
Sequence of Thyrotropin receptor (Homo sapiens) (P16473 whole entry, looked up): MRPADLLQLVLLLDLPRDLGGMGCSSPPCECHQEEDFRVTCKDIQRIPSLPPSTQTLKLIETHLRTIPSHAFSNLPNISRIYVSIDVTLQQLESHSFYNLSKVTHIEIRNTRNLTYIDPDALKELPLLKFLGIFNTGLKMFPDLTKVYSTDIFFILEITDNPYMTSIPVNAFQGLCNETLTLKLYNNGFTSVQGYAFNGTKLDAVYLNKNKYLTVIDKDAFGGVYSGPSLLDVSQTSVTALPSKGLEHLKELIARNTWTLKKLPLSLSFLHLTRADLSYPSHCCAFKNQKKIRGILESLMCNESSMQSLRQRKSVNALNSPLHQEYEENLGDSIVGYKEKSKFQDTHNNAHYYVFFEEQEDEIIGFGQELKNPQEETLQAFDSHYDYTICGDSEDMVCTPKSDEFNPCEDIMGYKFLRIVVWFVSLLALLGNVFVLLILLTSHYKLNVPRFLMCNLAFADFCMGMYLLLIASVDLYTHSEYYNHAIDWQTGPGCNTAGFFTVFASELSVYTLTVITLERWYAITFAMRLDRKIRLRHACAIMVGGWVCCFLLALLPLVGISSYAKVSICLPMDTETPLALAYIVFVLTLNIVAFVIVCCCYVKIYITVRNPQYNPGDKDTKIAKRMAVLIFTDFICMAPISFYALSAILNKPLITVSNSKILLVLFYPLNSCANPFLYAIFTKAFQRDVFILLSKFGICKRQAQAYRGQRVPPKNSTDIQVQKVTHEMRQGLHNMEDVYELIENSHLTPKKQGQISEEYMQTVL
How it was run: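 TSHR-HEK293 cells were plated and held 18 h at 37C/5% CO2, then given compound plus Ro20-1724 and stimulated with TSH at 1.5 ng/mL final. After 30 min at room temperature, cAMP was detected with cAMP-d2/anti-cAMP-cryptate (1 h) by fluorescence.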

[17] = qHTS assay to identify small molecule phospholipidosis (PLD) inducers (AID 1259344; active = well fitted curve in the direction sought with a large enough effect; an effect the other way counts as inactive or inconclusive)
How it was run: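 After 4 h attachment on collagen I, HepG2 cells were dosed with compound alongside LipidTOX Red, kept 24 h at 37 C, fixed, and imaged for lamellar phospholipid pits.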

[18] = molecular target: Androgen receptor (Homo sapiens) (UniProt P10275); test: qHTS assay to identify small molecule antagonists of the androgen receptor (AR) signaling pathway using the MDA cell line in the presence of 0.5 nM R1881 (AID 1259243); note: nearly all actives have a fitted effect of over 50% in size
Sequence of Androgen receptor (Homo sapiens) (P10275 whole entry, looked up): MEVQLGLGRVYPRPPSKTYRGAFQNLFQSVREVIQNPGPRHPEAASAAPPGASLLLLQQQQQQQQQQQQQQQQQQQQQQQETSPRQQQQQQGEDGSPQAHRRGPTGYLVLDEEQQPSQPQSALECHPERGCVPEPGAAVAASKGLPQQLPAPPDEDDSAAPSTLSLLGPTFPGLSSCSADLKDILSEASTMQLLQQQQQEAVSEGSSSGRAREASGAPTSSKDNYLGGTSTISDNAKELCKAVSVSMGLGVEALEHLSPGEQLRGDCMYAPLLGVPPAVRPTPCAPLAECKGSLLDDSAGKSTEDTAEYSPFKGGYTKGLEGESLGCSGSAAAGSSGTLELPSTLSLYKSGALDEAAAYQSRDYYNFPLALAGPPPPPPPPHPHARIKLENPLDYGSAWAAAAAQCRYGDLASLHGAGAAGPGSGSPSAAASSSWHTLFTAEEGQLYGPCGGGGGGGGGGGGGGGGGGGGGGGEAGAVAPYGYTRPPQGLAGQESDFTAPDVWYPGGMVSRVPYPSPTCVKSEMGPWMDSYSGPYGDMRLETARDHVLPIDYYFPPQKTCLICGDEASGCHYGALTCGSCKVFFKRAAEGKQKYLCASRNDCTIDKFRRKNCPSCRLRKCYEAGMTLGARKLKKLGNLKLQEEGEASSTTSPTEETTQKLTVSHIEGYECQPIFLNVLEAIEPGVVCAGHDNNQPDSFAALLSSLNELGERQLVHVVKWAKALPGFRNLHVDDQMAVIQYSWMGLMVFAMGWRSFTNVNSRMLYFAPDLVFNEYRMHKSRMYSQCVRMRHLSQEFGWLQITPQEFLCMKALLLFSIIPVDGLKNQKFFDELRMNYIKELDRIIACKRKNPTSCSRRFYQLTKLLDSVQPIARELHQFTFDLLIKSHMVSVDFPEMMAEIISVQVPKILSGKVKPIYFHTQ
How it was run: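 Cells: MDA-kb2 (MMTV-luc). Stimulus: 0.5 nM R1881. Time: 16 hr, 37C, no CO2. Detection: ONE-Glo luminescence after 30 min at RT.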

[19] = molecular target: Androgen receptor (Homo sapiens) (UniProt P10275); test: qHTS assay to identify small molecule agonists of the androgen receptor (AR) signaling pathway in the presence of an antagonist (AID 1259381; calls by dose curve; note: nearly all actives have a fitted effect of over 15% in size; note: potency is the fitted concentration of half-maximal effect)
How it was run: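 AR antagonist background: nilutamide 3.0uM final. Cell line: MDA-kb2, MMTV-driven luciferase, responsive to both AR and GR. Exposure 16hr, 37C, no CO2; ONE-Glo luminescence.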

Compound | Potency [1] | Potency [2] | Potency [3] | outcome [4] | Potency [5] | Potency [6] | outcome [7] | Potency [8] | Potency [9] | Potency [10] | Potency [11] | Potency [12] | outcome [13] | Potency [14] | outcome [15] | outcome [16] | outcome [17] | Potency [18] | Potency [19]
C[Si]1(C)O[Si](C)(C)O[Si](C)(C)O[Si](C)(C)O1 | inactive | inactive | inactive | inactive | inactive | inactive | inactive | inactive | inactive | inactive | inactive | inactive | inactive | inactive | inactive | inactive | – | – | –
COCCOC(=O)c1ccccc1C(=O)OCCOC | inactive | – | inactive | inactive | inactive | inactive | inactive | inactive | inactive | – | inactive | inactive | – | – | inactive | inactive | – | – | –
C=CCc1ccc(OC)c(OC)c1 | inactive | – | inactive | inactive | inactive | inactive | inactive | inactive | inactive | inactive | inactive | – | – | – | inactive | inactive | – | – | –
Nc1ccc(Cl)c(N)c1 | inactive | inactive | inactive | inactive | inactive | inactive | inactive | inactive | inactive | inactive | inactive | inactive | – | inactive | inactive | inactive | – | – | –
Cc1ccc(C(C)C)c(O)c1 | inactive | inactive | inactive | inactive | inactive | inactive | inactive | inactive | inactive | inactive | inactive | inactive | inactive | inactive | – | – | inactive | – | –
c1ccc(Oc2ccccc2)cc1 | inactive | – | inactive | inactive | inactive | inactive | inactive | inactive | inactive | – | inactive | inactive | inactive | – | inactive | inactive | – | – | –
NCCCCCCN | inactive | – | inactive | inactive | inactive | inactive | inactive | inactive | – | – | inactive | inactive | – | – | inactive | inactive | – | – | –
CC(C)CC(C)O (stereo unspecified) | inactive | inactive | inactive | inactive | inactive | inactive | inactive | inactive | inactive | – | inactive | inactive | inactive | inactive | inactive | inactive | – | – | –
C[C@]12CCC(=O)C=C1CC[C@@H]1[C@@H]2[C@@H](O)C[C@@]2(C)[C@H]1CC[C@]2(O)C(=O)CO | inactive | – | inactive | inactive | inactive | inactive | inactive | inactive | inactive | inactive | inactive | – | inactive | – | inactive | inactive | inactive | inactive | 246 nM (active) and 150 nM (active)
CC(C)=CCl | inactive | inactive | inactive | inactive | inactive | inactive | inactive | inactive | – | – | inactive | – | inactive | inactive | inactive | inactive | – | – | –
CC(O)CC(C)(C)O (stereo unspecified) | inactive | – | inactive | inactive | inactive | inactive | inactive | inactive | – | – | inactive | – | – | – | – | – | – | – | –
CC(=O)OC1CC(C)OC(C)O1 (stereo unspecified) | inactive | – | inactive | inactive | inactive | inactive | inactive | inactive | inactive | – | inactive | inactive | – | – | – | – | – | – | –
COc1ccccc1OCC(O)CO (stereo unspecified) | inactive | – | inactive | inactive | inactive | inactive | inactive | inactive | inactive | – | inactive | – | inactive | – | inactive | inactive | inactive | inactive | inactive
CCCOC(=O)c1ccccc1 | inactive | – | inactive | inactive | inactive | inactive | inactive | inactive | – | – | inactive | – | inactive | – | inactive | inactive | inactive | – | –
O=C(O)/C=C/C(=O)O | – | – | inactive | inactive | inactive | inactive | inactive | inactive | inactive | inactive | inactive | – | – | – | inactive | inactive | – | – | –
NC(=S)NNC(N)=S | inactive | – | inactive | inactive | inactive | inactive | inactive | inactive | – | – | inactive | – | inactive | – | inactive | inactive | – | – | –
CC(CCl)OP(=O)(OC(C)CCl)OC(C)CCl (stereo unspecified) | inactive | inactive | inactive | inactive | inactive | inactive | inactive | inactive | inactive | inactive | inactive | – | inactive | inactive | inactive | inactive | – | – | –
Cc1ccc2ncccc2c1 | inactive | inactive | inactive | inactive | inactive | inactive | inactive | inactive | – | – | inactive | inactive | inactive | inactive | inactive | inactive | – | – | –
CCCCCCCCCCCCCCCC(=O)OC(C)C | inactive | – | inactive | inactive | inactive | inactive | inactive | inactive | inactive | – | inactive | inactive | inactive | – | – | – | inactive | – | –
